# ALOX12 inhib: qHTS Assay for Inhibitors of 12-hLO (12-human lipoxygenase); Polyunsaturated fatty acid lipoxygenase ALOX12 (Homo sapiens), P18054; purified 12-hLO, xylenol orange hydroperoxide absorbance; Potency, µM (highest dose often 57.1 µM), without a hit: top-dose activity change, negative = inhibition, usual class: inhibitors; hit rate 0.12% among 150,000; further: potency means the concentration at half of the fitted maximal effect; nearly all actives have a fitted effect of over 55% in size
# Target sequence (P18054 whole entry, looked up): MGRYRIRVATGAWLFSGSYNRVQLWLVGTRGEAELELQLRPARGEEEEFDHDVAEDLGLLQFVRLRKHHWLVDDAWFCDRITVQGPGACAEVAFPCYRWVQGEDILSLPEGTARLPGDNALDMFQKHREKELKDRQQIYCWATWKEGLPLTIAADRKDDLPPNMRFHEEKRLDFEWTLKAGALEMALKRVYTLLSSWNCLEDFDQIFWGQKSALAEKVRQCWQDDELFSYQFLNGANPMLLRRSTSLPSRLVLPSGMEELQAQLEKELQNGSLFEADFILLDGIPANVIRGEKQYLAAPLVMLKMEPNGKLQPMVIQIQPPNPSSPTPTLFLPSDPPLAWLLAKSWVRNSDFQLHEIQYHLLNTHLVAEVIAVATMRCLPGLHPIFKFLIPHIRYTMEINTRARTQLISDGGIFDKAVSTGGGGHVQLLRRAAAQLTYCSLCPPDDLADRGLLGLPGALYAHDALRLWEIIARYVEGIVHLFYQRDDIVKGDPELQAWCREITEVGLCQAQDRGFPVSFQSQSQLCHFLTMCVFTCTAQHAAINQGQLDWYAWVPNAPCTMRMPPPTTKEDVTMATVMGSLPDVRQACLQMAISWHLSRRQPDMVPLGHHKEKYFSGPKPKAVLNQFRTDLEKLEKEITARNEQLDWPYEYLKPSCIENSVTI
#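 Hydroperoxide output read as Fe(III)-xylenol orange absorbance, 573-to-405 nm ratio, after 30 min reaction with 40 uM arachidonic acid. Enzyme: 150 nM purified human 12hLO, 15 min compound preincubation; 25 mM Hepes pH 7.0, room temperature.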
# ALOX15B inhib: qHTS Assay for Inhibitors of 15-hLO-2 (15-human lipoxygenase 2) | purified 15hLO-2, xylenol orange hydroperoxide absorbance | Potency, µM (top dose mostly 57.1 µM), without a hit: at the highest dose activity change, negative = inhibition, actives largely listed as inhibitors | hit rate 0.56% among 110,000; further: potency means the concentration at half of the fitted maximal effect; nearly all actives have a fitted effect of over 60% in size
#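 Purified human 15hLO-2 (50 nM final) preincubated with compounds 15 min at room temperature in 25 mM Hepes pH 7.5, 0.01% Triton X-100, then 45 uM arachidonic acid added for 90 min; hydroperoxide detected via ferrous/xylenol orange, 573/405 nm absorbance ratio.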
# PNC inhibitor: High Content Assay for Compounds that inhibit the Assembly of the Perinucleolar Compartment. PC3M PTB-GFP, PNC prevalence imaging, 16 h; active compounds read low. hit rate 3.1% among 140,000. activity change (PNC), negative = inhibition, % at 10 µM;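 active means readout at or below -70, meaning at least 70% loss of cells showing the perinucleolar compartment, a nuclear body marking cancer cells; inconclusive means readout between -30 and a set limit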;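 further: plate controls were DMSO wells for no effect and camptothecin positive control wells for full effect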
#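 Compounds are pinned in duplicate onto adhered PC3M cells stably expressing GFP-tagged PTB and incubated 16 h at 37 C. Cells are then fixed, nuclei stained with Hoechst, and PNC-positive cells counted.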
# * = called active by the depositor; ? = inconclusive; nt = no result given; [ ] = another dose, or the depositor's remark. The list is not random: actives were taken first. Their share in the collection is about 3.2%. Unless noted, the call rests on the fitted dose curve; in most records, active means well fitted curve in the direction sought with a large enough effect; inconclusive means small, poorly fitted or top-dose-only effect, or another doubt; inactive means no such curve, though single readings can be large; an effect the other way counts as inactive or inconclusive. Unless noted, on the % scale 0 is the no-effect control and ±100 the full control effect.
SMILES,ALOX12 inhib,ALOX15B inhib,PNC inhibitor
CC(=O)Nc1ccc(N=Nc2ccccc2)cc1,1%,nt,-19
O=C(c1cccc(Br)c1)c1conc1C(=O)c1ccco1,1%,nt,-114*
COC(=O)C1C(O)CC[C@@H]2CN3CCc4c([nH]c5ccccc45)C3C[C@@H]12 (stereo partly specified),2%,4%,nt
CCOCCCNC(=O)C(c1ccc(C)cc1)N(Cc1cccs1)C(=O)CNC(C)=O (stereo unspecified),3%,nt,-11
CC1(CCc2ccccc2)NC(=S)N(c2ccccc2)N1 (stereo unspecified),?,nt,-124*
CC#CCN(CC#CC)S(=O)(=O)c1ccc(S(=O)(=O)N2CCOCC2)cc1,2%,-5%,-105*
CCCN1C(=O)c2ccc(C(=O)Nc3nccs3)cc2C1=O,-5%,0%,-85*
Cc1ccc(Nc2c(-c3ccc(N4CCOCC4)cc3)nc3ncccn23)cc1,2%,nt,34
Cc1nn2cc(-c3ccccc3)nc2[nH]c1=O,-4%,-4%,?
CC(C)CN1C(=O)c2ccc(C(=O)Nc3nccs3)cc2C1=O,-1%,38%,?
Cc1ccnc(NC(NC(=O)C(C)C)(C(F)(F)F)C(F)(F)F)c1,-3%,nt,20
CCOC(=O)c1c(/N=C/c2ccc(O)cc2O)sc2c1CCC2,-19%,nt,?
c1ccc(CSc2nnc(SCc3ccccn3)s2)nc1,-4%,-9%,-20
CCN1CCN(C(=O)Nc2cccc(C(F)(F)F)c2)CC1,1%,8%,-123*
CNC(=S)NC1CC2CCC(C1)N2Cc1ccccc1 (stereo unspecified),-3%,4%,-18
Cc1cc(C)cc(NC(=S)/N=C(\N)Nc2nc(C)c3ccccc3n2)c1,-1%,nt,?
CCOC(=O)NCc1ccc2c(c1)cc(C)n2C,-9%,-7%,42
Cc1cc(C)c(OCC(=O)Nc2nnn(C)n2)c(Br)c1,5%,nt,-100*
CC1(C)CC(=O)C2=C(C1)N(CC1CCCO1)C(=O)C2(NC(=O)c1cccnc1)C(F)(F)F (stereo unspecified),1%,6%,?
Cc1cc([N+](=O)[O-])nn1CCCC(=O)Nc1cc(Oc2ccc(F)cc2)cc([N+](=O)[O-])c1,0%,nt,28
COC(=O)c1c(C(=O)OC)c(C)n(Cc2ccco2)c1C,1%,-5%,?
CCCCN(C)C(=O)C1CCC(=O)N(c2cc(OC)c(OC)c(OC)c2)C1c1ccc(OC)cc1 (stereo unspecified),3%,nt,-100*
Cn1c(=O)c(Cc2ccccc2)c(O)c2ccccc21,1%,-4%,-28
COC(=O)CCC(=O)Nc1sc(C)c(C)c1C(N)=O,-8%,-9%,14
Cc1noc(C)c1-c1ccc2ncnc(N3CCC(C(=O)O)CC3)c2c1,nt,-3%,nt
SMILES,ALOX12 inhib,ALOX15B inhib,PNC inhibitor
CCOc1ccccc1N1C(=O)CC(Nc2ccc(N3CCOCC3)cc2)C1=O (stereo unspecified),?,16µM*,12
CCOC(=O)Nc1nnc(-c2ccccc2OC)s1,0%,nt,-119*
CCOc1ccc(-n2nc(C(=O)N3CCN(CC)CC3)c3ccccc3c2=O)cc1,4%,nt,-86*
O=C1C=C(NCCN2CCOCC2)C(=O)c2cnccc21,-7%,nt,-82*
O=C(Nc1ccccc1)OC(CN1CCCCC1)C(F)(F)F (stereo unspecified),2%,1%,41
COc1cc2oc(=O)cc(-c3ccc(-c4sccc4C=O)cc3)c2c(OC)c1OC,-3%[0.00818 µM],8%[0.0915 µM],nt
C=C(C)CNC(=S)Nc1sc2c(c1C(=O)OCC)CC(C)(C)OC2,-15%,nt,-9
O=C(NC(=S)Nc1ccc(N2CCOCC2)c(Cl)c1)c1cncc(Br)c1,-29%,nt,?
C=C1C2(C(=O)Nc3ccc(SC(F)F)cc3)CCC(C2)C1(C)C (stereo unspecified),1%,nt,?
CCCCn1nc(C(=O)Oc2ccc3c(C)cc(=O)oc3c2)c2ccccc2c1=O,-1%,nt,1
COC(=O)N1CCC2(CCCN(Cc3ccccc3)C2)CC1,2%,10%,nt
Cc1ccc(C(=O)Nc2cccc(-c3cnc4ccccc4n3)c2)cc1,-3%,-9%,50
C=CCn1c(=S)[nH]c2nc3c(cc2c1=O)CCCC3,0%,-6%,13
CCCCCOc1ccc(Br)cc1/C(C)=N/NC1=NCCN1,-7%,nt,-88*
Cc1cc(C)nc(NS(=O)(=O)c2ccc(NC(=O)c3ccc(N4C(=O)CCC4=O)cc3)cc2)n1,2%,nt,-102*
CS(=O)(=O)Nc1ccc(Br)cc1C(=O)c1ccccc1,-2%,-6%,-84*
O=C(NC(=S)Nc1ccc(CN2CCOCC2)cc1)c1cccc([N+](=O)[O-])c1,-3%,nt,-100*
O=C(Nc1cccnc1)c1ccc(NC(=O)c2ccco2)cc1,0%,9%,-23
CCCCSc1nc(C)cc(C)c1S(=O)(=O)c1ccccc1C,3%,nt,-13
Cc1ccc2nc(-c3ccccc3)nc(SC(C)C(=O)NCc3cccs3)c2c1 (stereo unspecified),-1%,3%[11.4 µM],28
CCC(=O)Nc1sc2c(c1C(N)=O)CCC2,-5%,-1%,-100*
FC(F)(F)c1ccccc1-c1cncnc1NCCN1CCOCC1,nt,7%,nt
CN1c2ccccc2C(C)(C)C12CC(c1ccc(Cl)c(S(=O)(=O)N3CCCC3)c1)=NO2 (stereo unspecified),-1%,nt,-121*
CCn1c(NC(=O)C2CCCCC2)nc2ccccc21,12%,nt,-14
COc1ccc(Oc2ncc3nc(-c4ccccc4)c(=O)n(C4CC4)c3n2)cc1,2%,-10%,nt
SMILES,ALOX12 inhib,ALOX15B inhib,PNC inhibitor
Cc1nc2ccccc2n1C(=O)c1ccccc1[N+](=O)[O-],1%,nt,-2
COc1ccccc1N1C(=O)CC(Nc2ccc(N3CCOCC3)cc2)C1=O (stereo unspecified),?,-6%,-3
C[C@@H]1OC(OC2C(OC3CC[C@@]4(C)C5CC=C6C7CC(C)(C)CC[C@@]7(C(=O)O)CCC6(C)C5(C)CCC4[C@]3(C)CO)OCC(O)C2O)C(O)C(O)C1O (stereo partly specified),2%,-13%,nt
Cc1ccc(S(=O)(=O)NC(C(=O)OCC(=O)NC(=O)c2cccn2C)C(C)C)cc1 (stereo unspecified),-6%,-6%,39
COCCNc1nc(-c2ccccc2CN(C)C)nc2ccccc12,5%,6%,nt
Clc1ccc(Cc2nc(-c3cccnc3)no2)cc1,-3%,3%,-93*
CCOC(=O)c1ccc(Oc2cc(C)nc(SC)n2)cc1,-1%,?,-100*
CCCN(CCC)c1ccc(CC(=O)NC(C)Cc2ccccc2)cc1 (stereo unspecified),-5%,nt,3
CC1(C)NC(=O)N(CCCCOc2ccc3ccccc3c2Cl)C1=O,7%,5%,31
CCOc1cc(CNc2ccc(N3CCOCC3)cc2)cc(Br)c1OCC,?,nt,-113*
COc1ccc(NC2=Nc3cccc4cccc2c34)cc1,-11%,nt,68
COc1ccc(CNC(=O)c2cccs2)cc1,-9%,0%,-100*

# Screening results from PubChem BioAssay.
